Drawing on PubChem BioAssay, this text covers composite z-score for 29 molecules.

One test relates to Sam68 (KHDRBS1). As to the kind of experiment: compounds binding KHDRBS1 protein – biochemical, small-molecule microarray, 635 nm fluorescence, primary screen (AID 1125).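 Note: score merges 667 nm channel intensity with signal to noise over triplicate slides.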 The settings on record: higher = more signal.
Turning to `O=C1NC(=O)C2C1C=CC(C(O)C1CCCCC1)N2Nc1ccccn1` (centres undefined), the composite z-score was found to be 0.233.

For the molecule `COC(=O)C1(CC(C)C)C=C2C(=C(C)C(=O)C2C)CN1` (centres undefined), the composite z-score is -0.0177.

In turn, `Cc1ccc(N2C(=O)c3ccccc3[C@@H](C(=O)NCCN3CCOCC3)[C@@H]2c2ccc(CO)cc2)nc1` gave a composite z-score of -0.342.

Molecule `COCCOC(=O)N1C(=O)[C@@]2(c3cc(C#CCNC(N)=O)ccc31)[C@H](c1ccc(O)cc1)N1[C@H](c3ccccc3)[C@H](c3ccccc3)OC(=O)[C@H]1[C@@H]2C(=O)N1CCc2cc(OC)c(OC)cc2C1` had a composite z-score of 1.21.

In turn, `O=C(NC1CC1)[C@@H]1c2ccccc2C(=O)N(C2CCCCC2)[C@H]1c1ccc(CO)cc1` had a composite z-score of 0.454.

In turn, `COc1ccc([Si](C)(C)[C@@H]2[C@@H](CC(=O)N(CCO)Cc3ccccc3)O[C@]3(C(=O)N(Cc4cccc(I)c4)c4ccccc43)[C@H]2C)cc1` came in with a composite z-score of 1.01.

The subject of another test is Chordin-like protein 2 (CHRDL2). As to the kind of experiment: compounds binding chordin-like 2 – biochemical, small-molecule microarray, 635 nm fluorescence, primary screen (AID 1126).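 Note: printed compound slides probed with Chrdl2 protein at 4 µg/mL for 1 h at 4 C; score merges 667 nm emission intensity with signal to noise over three replicate slides.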 The settings on record: fluorescence 635 nm, higher = more signal.
Take `O=C(O)C1=CC[C@H]2C(=O)N(c3ccccc3)C(=O)[C@@H]12`: the composite z-score is -0.0125.

On to `CCc1cccc(NC(=O)O[C@H]2[C@H](OC(=O)Nc3ccccc3-c3ccccc3)[C@H](OC(=O)Nc3ccccc3-c3ccccc3)[C@@H](OC)O[C@@H]2CO)c1`, for which the composite z-score came out at 0.478.

`C=C(COC)/C(=C/C[C@@H](OC(C)=O)c1cccc(OCCO)c1)c1cnc2ccccc2c1` gave a composite z-score of 1.42.

Molecule `Cc1ccc(S[C@]2(C(=O)NCc3ccccc3)CC(=O)N(Cc3ccccc3C(F)(F)F)[C@@H]2c2ccc(CO)cc2I)cc1` yielded a composite z-score of -0.175.

Take `COCCOC(=O)N1C(=O)[C@@]2(c3cc(C#CC4(O)CCCCCC4)ccc31)[C@H](C(N)=O)[C@H]1C(=O)O[C@H](c3ccccc3)[C@H](c3ccccc3)N1[C@@H]2c1ccc(OCCO)cc1`: the composite z-score is -0.0029.

On to `COc1c(C)cc(-c2cc3c(c(CCc4ccccc4)n2)[Si](C(C)C)(C(C)C)O[C@H]3c2ccccc2)cc1C`, for which the composite z-score is -0.2.

For the molecule `COC(=O)[C@@]1(Cc2ccc(F)cc2)[C@H]2c3cc(C(=O)N(C)C)n(Cc4cccc5ccccc45)c3C[C@H]2CN1C(=O)c1ccccc1`, the composite z-score is -0.967.

Regarding `CC(C)C[C@@H]1NC(=O)[C@@H]2C[C@H](C(=O)NCCCCCNC(=O)CS)[C@H](c3ccc(O)cc3)N2C1=O`, the composite z-score turned out to be 0.652.

`C=C[C@@H](CO)NS(=O)(=O)c1ccc(Br)cc1` displayed a composite z-score of 0.222.

`COC(=O)[C@@]1(Cc2ccc(F)cc2)[C@H]2c3cc(C(=O)N(C)C)n(CCF)c3C[C@H]2CN1C(=O)c1ccccc1` gave a composite z-score of -0.411.

`COC(=O)[C@@]1(Cc2ccccc2)[C@H]2c3cc(C(=O)N(C)C)n(Cc4nc5ccccc5[nH]4)c3C[C@H]2CN1C(=O)c1ccccc1` registered a composite z-score of -0.538.

The molecule `C=C(C(=O)CC[C@@H](OC(=O)c1ccccc1-c1ccccc1C(=O)O)c1ccc(OCCO)cc1)C(C)C` had a composite z-score of 0.639.

In turn, `COCCOC(=O)N1C(=O)[C@@]2(c3cc(C#CCCO)ccc31)[C@H](C(=O)N1CCN(c3ncccn3)CC1)[C@H]1C(=O)O[C@H](c3ccccc3)[C@H](c3ccccc3)N1[C@@H]2c1ccc(OCCO)cc1` gave a composite z-score of 0.372.

`O=C1OC[C@@H](c2ccccc2)n2cc(/C=C/c3ccccc3)cc21` had a composite z-score of -0.701.

With `CCOC(=O)C[C@H]1[C@H](OC(=O)c2cc3ccccc3oc2=O)[C@@H](NC(=O)Cc2ccc(OC)cc2)c2cc(OCCCO)ccc2N1C(=O)Cc1ccc(OC)cc1`, the composite z-score is 0.441.

In turn, `C=CCN1C(=O)[C@@]2(O[C@@H](CCO)[C@H]([Si](C)(C)c3ccc(OC)cc3)[C@H]2C)c2cc(N3CCCCC3=O)ccc21` yielded a composite z-score of 0.285.

Turning to `COc1ccc(CCNC(=O)[C@@]2(C)c3ccccc3C(=O)N(Cc3ccc(OC(F)(F)F)cc3)[C@H]2c2ccc(CO)cc2)cc1`, the composite z-score came out at 0.309.

The molecule `COC(=O)[C@@]1(Cc2ccccc2)[C@H]2c3cc(C(=O)N(C)C)n(CCF)c3C[C@H]2CN1C(=O)c1ccccc1` gave a composite z-score of -0.927.

Take `COc1ccc(NN2C(C(O)c3ccc(F)cc3)C=CC3C(=O)N(C4CCCCC4)C(=O)C32)cc1` (centres undefined): the composite z-score is -0.0299.

In turn, `COC(=O)[C@@]1(Cc2ccc(F)cc2)[C@H]2c3cc(C(=O)N(C)C)n(Cc4ccsc4Br)c3C[C@H]2CN1C(=O)c1ccccc1` displayed a composite z-score of -0.0576.

`COc1ccc(NN2C(C(O)c3ccccc3)C=CC3C(=O)N(C4CCCCC4)C(=O)C32)cc1` (centres undefined) gave a composite z-score of -0.223.

Consider `C=CC[C@H](OC(=O)Nc1ccc(SC)cc1)c1ccc(O)c(F)c1`, for which the composite z-score is -0.174.

As to `CO[C@H]1O[C@H](CO)[C@@H](OC(=O)CCc2ccccc2)[C@@H]2OC(=O)[C@@H](Cc3ccc4ccccc4c3)C/C=C/C[C@H](Cc3ccc4ccccc4c3)C(=O)O[C@@H]12`, the composite z-score was -1.34.
